Results published in publication PMC7819943, “Rice protein-binding microarrays: a tool to detect cis-acting elements near promoter regions in rice”.
Over roughly 39,000 sequences, “fluorescence intensity (a.u.)” has its median near 4,300; the highest 2% begin near 39,000. Shown is part of a subset that was picked to be rich in the highest values.

Each sequence was assayed against T1, OsSMF1 (Oryza sativa, UniProt Q6ZLB0 1-436) (assay: protein-binding microarray (RPBM); PBS, 2% BSA, 51.3 ng/ul salmon testes DNA, 50 uM zinc acetate, 200 nM TF, 25 C, 1 h; high values mean tight binding). Conditions: protein: recombinant; tags: N-terminal polyhistidine and DsRed monomer fusion (pET32a); chain copies: 2; label: CyDye5-dUTP incorporated in the synthesized complementary strand; 3' TTTTT single-stranded linker to array surface; dsDNA, one strand shown.
T1 sequence: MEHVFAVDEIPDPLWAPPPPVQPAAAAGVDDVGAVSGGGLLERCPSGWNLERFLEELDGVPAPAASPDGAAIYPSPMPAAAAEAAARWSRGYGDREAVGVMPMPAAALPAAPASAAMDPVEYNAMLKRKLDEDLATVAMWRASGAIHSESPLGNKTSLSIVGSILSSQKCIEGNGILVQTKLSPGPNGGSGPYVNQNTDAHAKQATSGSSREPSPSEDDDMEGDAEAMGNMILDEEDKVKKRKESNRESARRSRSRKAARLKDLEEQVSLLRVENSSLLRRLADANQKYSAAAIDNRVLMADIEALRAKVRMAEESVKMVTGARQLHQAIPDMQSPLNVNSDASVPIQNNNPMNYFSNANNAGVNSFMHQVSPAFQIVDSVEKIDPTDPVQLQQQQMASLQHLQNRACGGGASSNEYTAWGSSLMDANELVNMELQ
In short: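 In PBS with 2% BSA, salmon testes DNA and 50 µM zinc acetate, 200 nM protein was incubated on a custom Agilent array at 25 °C for 1 h and then washed off. The array had been made double-stranded by primer extension with Cy5-dUTP and blocked with 2% BSA. The proteins were transcription factors fused N-terminally to polyhistidine and DsRed, expressed in E. coli BL21-CodonPlus and purified on Ni–NTA. The binding signal is per-feature fluorescence intensity (arbitrary units) from an Axon 4000B scanner.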

Sequence	binding signal
TCCGTTCTGTTTATGAATAACGGTCGAAAACGTAATAACCCGGAGTCACCTAGTGCAG	46300 fluorescence intensity (a.u.)
CGGGCGACGCCGGTGCTGGCGCCAGCGTGGGGCCGCGACGCGGAGTCACCTAGTGCAG	4780 fluorescence intensity (a.u.)
ATAATAGCACATGTGGATATCTGTAGAATTCATTTCGTGTCGGAGTCACCTAGTGCAG	3550 fluorescence intensity (a.u.)
GAAGGAATTGGATTGAATCAGAAAGGGGATCGATTCGATGCGGAGTCACCTAGTGCAG	45200 fluorescence intensity (a.u.)
GAGAAAGGGTGTTGACGTGGCATCCTGACATGTGGGGTCCCGGAGTCACCTAGTGCAG	15100 fluorescence intensity (a.u.)
TTAGCAAGTGCCTATGTGAGGATATAGCAATATTTCAATGCGGAGTCACCTAGTGCAG	42200 fluorescence intensity (a.u.)
CGACGCCGCCGAGATCGCCGTCACCCGAATCCTGCGACGCCGGAGTCACCTAGTGCAG	3580 fluorescence intensity (a.u.)
AATGACAGGACAACGAGGACACCGTGGATATTAAAGACCCCGGAGTCACCTAGTGCAG	4140 fluorescence intensity (a.u.)
CTATTTGTGTCTTGTGTACTTCAACGTCTTCCTCTTATGACGGAGTCACCTAGTGCAG	3680 fluorescence intensity (a.u.)
GAGTAGAGGTGGGAGGAAGCGGTGGTGTGGTGGGGTGGGGCGGAGTCACCTAGTGCAG	8310 fluorescence intensity (a.u.)
GACATCTGGAGGCGTCATGCAAGATGTCACATCCATAGAACGGAGTCACCTAGTGCAG	3940 fluorescence intensity (a.u.)
TGCACACCCAGGTTGAAGACGACAATGACGAGCTCGGGCGCGGAGTCACCTAGTGCAG	3330 fluorescence intensity (a.u.)
AGGACACGTAGCATTTCCTCCTCAAGCAAGAGGAGCAGTACGGAGTCACCTAGTGCAG	4000 fluorescence intensity (a.u.)
GTGTGTGTATGACAGGTGGGACCATATATTAATAGTGTAGCGGAGTCACCTAGTGCAG	3480 fluorescence intensity (a.u.)
CCGACAAAAGATGGTTTCTCCATCAGTGAAGACACAATGTCGGAGTCACCTAGTGCAG	19500 fluorescence intensity (a.u.)
GCTGTCCTGCTCGTCGGCCTCCACGCGCGCTCATCGGCCTCGGAGTCACCTAGTGCAG	3240 fluorescence intensity (a.u.)
TTCTCTACCAGCGGCAGCGGCGGCTGGTAGGGAGGAGGAGCGGAGTCACCTAGTGCAG	4860 fluorescence intensity (a.u.)
CAGCTACCTCAGCGCCAACCGGACTGGCGCTGAGGTGGGACGGAGTCACCTAGTGCAG	39200 fluorescence intensity (a.u.)
CCCAGCCCGGCGTCCCCTTCTCGGCTTCCTCCTCCACCATCGGAGTCACCTAGTGCAG	4100 fluorescence intensity (a.u.)
CTGCACCTGCTTGATCTCTTCTATGTCACTGTTCCTCTGACGGAGTCACCTAGTGCAG	3220 fluorescence intensity (a.u.)
CGCCCAGGACGTCATGCCGGAGCTGGCCATGGTCACCGCGCGGAGTCACCTAGTGCAG	4070 fluorescence intensity (a.u.)

Sequence	binding signal
TAGCAGCCAATTAGTCCACTTAATCACCCATGGATCGCGACGGAGTCACCTAGTGCAG	3490 fluorescence intensity (a.u.)
AACGACGGCGAATTCTACCTCCCCGGGTATCTGGACCTCGCGGAGTCACCTAGTGCAG	42900 fluorescence intensity (a.u.)
CGCCGTCGACACGTGGGGCCCCTCCTCCCGCCGCCGCCGCCGGAGTCACCTAGTGCAG	9020 fluorescence intensity (a.u.)
GCAGGCGTCGGTTTCGCGGCTGGCAGCGGCGGCTCGCTCACGGAGTCACCTAGTGCAG	3200 fluorescence intensity (a.u.)
ATCGATCGATCAATTGGCCAAGGCGGCAAACGGCGGCGGCCGGAGTCACCTAGTGCAG	4060 fluorescence intensity (a.u.)
ATGTCTTAAGCAAGTTTTGACATCCTCATTACAGTGCGGCCGGAGTCACCTAGTGCAG	3390 fluorescence intensity (a.u.)
CAAATCAAATTACCACATAAGCACCACGTCAATGCCACGTCGGAGTCACCTAGTGCAG	22200 fluorescence intensity (a.u.)
CTCCTGCCCACCAATCTTGCGGCGGAAAACAAGGCGTGATCGGAGTCACCTAGTGCAG	4000 fluorescence intensity (a.u.)
CCAATATATAATTGCCACGTCATCGCCGCGTCAATGCCACCGGAGTCACCTAGTGCAG	28100 fluorescence intensity (a.u.)
GTGTGCTGTGTGTGGTCTGAGATGATGTGTACTGCTGCTACGGAGTCACCTAGTGCAG	3950 fluorescence intensity (a.u.)
TTCTTCCTCCGTCAGTTCATCATCTCTCTGTGTGTGTTTTCGGAGTCACCTAGTGCAG	3570 fluorescence intensity (a.u.)
GAACGGTCAAATAGCCGTTAGTGCCACGTGGCGCCTTCCCCGGAGTCACCTAGTGCAG	25100 fluorescence intensity (a.u.)
CGCTGCTGAGTGCTGACTCCTTCGCCCTCCTCCTCACTTTCGGAGTCACCTAGTGCAG	7650 fluorescence intensity (a.u.)
CTGGAGCGGGCGGCCACGGTCACGCCACGTCAGCTTCCATCGGAGTCACCTAGTGCAG	42100 fluorescence intensity (a.u.)
CCGTCTTTTCTTTCTTCACGCCAGCGTCGCCGTGGTCAAGCGGAGTCACCTAGTGCAG	3650 fluorescence intensity (a.u.)
GTCAGCGCCAACTTACTTGGCGCTGAGGTTGTGCACCTCACGGAGTCACCTAGTGCAG	3160 fluorescence intensity (a.u.)
TGAGCACCTCATCCACGCGTCATGCATCTGTGTCGGGGCTCGGAGTCACCTAGTGCAG	45200 fluorescence intensity (a.u.)
CATGTACACACCCACAGTCATCTGCTCATGTTTTCACGGTCGGAGTCACCTAGTGCAG	3630 fluorescence intensity (a.u.)
ACCTTCTAGACAAGGGTATGATGACATGTACCGATCCCAACGGAGTCACCTAGTGCAG	6680 fluorescence intensity (a.u.)
GTGTTTTGACGCATGCATGCCGTTGGTCATCAGTTAATCACGGAGTCACCTAGTGCAG	3480 fluorescence intensity (a.u.)
AACCTCAATGTTCCACGTCATCATTAATTTACAGCCGTTGCGGAGTCACCTAGTGCAG	39400 fluorescence intensity (a.u.)
